PP1 inh: PP1-alpha (human) inhibition in PP5 counter-screen. 320,000 compounds, 0.9% hits. purified PP1alpha, OMFP fluorescence. inhibition, % at 6.7 µM. P62136;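 active means inhibition above the mean inhibition of all tested compounds plus 3 SD, computed separately for each screening campaign, cut at about 15% in these data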
ATG4B inhibitor: ATG4B (human) cysteine protease inhibition; Q9Y4P1; ATG4B cleavage of LC3-PLA2, NBD-HPC fluorescence, 1 h; inhibition, % at 8.33 µM; 340,000 compounds, 0.51% hits; in the data active means inhibition above about 40%
Target sequence (Q9Y4P1 whole entry, looked up): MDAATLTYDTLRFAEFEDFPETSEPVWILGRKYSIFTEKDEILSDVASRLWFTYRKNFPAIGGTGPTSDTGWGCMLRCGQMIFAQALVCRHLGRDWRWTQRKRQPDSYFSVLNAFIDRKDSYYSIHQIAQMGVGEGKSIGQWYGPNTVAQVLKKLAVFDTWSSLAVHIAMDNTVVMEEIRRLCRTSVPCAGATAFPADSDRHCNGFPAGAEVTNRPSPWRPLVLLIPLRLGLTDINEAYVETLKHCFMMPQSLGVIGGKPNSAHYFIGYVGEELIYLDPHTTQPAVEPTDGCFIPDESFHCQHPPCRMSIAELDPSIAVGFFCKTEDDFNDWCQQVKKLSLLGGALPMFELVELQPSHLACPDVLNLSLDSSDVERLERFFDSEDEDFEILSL
PP5 primary: PP5 (human) phosphatase inhibition; P53041; purified PP5c, OMFP substrate fluorescence; inhibition, % at 6.7 µM; 320,000 compounds, 0.18% hits; AID 1987;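 active means inhibition above the campaign's mean inhibition across all tested compounds plus 3 SD, cut at about 9.5% in these data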
Cardio protect: protects H9c2 cardiomyocytes from peroxide injury; H2O2 injury protection, ATPLite, 2 h; protection from H2O2 cell death, % at 20 µM; 360,000 compounds, 0.63% hits;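 active means compounds giving at least 50% protection of heart cells from peroxide-induced death in the single-dose screen, raw or plate-pattern-corrected value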
PP1 confirm: confirmation of human PP1 phosphatase inhibitors; shares compounds with PP1 inh; purified PP1alpha, OMFP substrate fluorescence; inhibition, % at 6.7 µM; 1,900 compounds, 52% hits; AID 2358;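 active means mean PP1 inhibition above a set limit taken from the earlier primary screen, cut at about 15% in these data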
PP5 inh counter: PP5 phosphatase inhibition, counter-screen for PP1 inhibitors; 1,900 compounds, 4% hits; shares compounds with PP1 inh; AID 2360; purified PP5c, OMFP fluorescence; inhibition, % at 6.7 µM;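 active means mean PP5 inhibition over triplicate wells above about 9.5% taken from the earlier PP1 screen, limit read from the data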
Each line names hits and unclear results; the compound was inactive in the other large screens (follow-up assays come after a bar, where shown). Compounds with a hit are over-represented: about 1.9% of the library has one in this group of screens.

COc1cc(/C=C/C(=O)O)cc(S(=O)(=O)N2CCN(S(=O)(=O)c3ccc(Cl)cc3)CC2)c1OC	none
CC1=C(C(=O)Nc2ccccc2)C(c2ccco2)C(C#N)=C(SCc2ccccc2)N1 (centres undefined)	PP1 inh 23 (no result: ATG4B inhibitor, Cardio protect) | PP1 confirm inactive | PP5 inh counter inactive
CC(C)COC(=O)c1ccc(NC(=O)C2C3CCC(C3)C2C(=O)O)cc1 (centres undefined)	none
CCc1ccc(N=C2NC(=O)/C(=C/c3cc(Br)c(OCC(=O)O)c(OC)c3)S2)cc1	PP1 inh 30 | PP1 confirm 21 | PP5 inh counter inactive
COc1ccc(Cl)cc1NC(=O)CN(C)C1CCCCC1	none
CCOC(=O)C1Nc2ccc(Br)cc2C2C=CCC12 (centres undefined)	none
Cc1c(CCOC(=O)C23CC4CC(CC(C)(C4)C2)C3)sc[n+]1CC(=O)c1ccccc1	PP1 inh 20 | PP1 confirm inactive | PP5 inh counter inactive
Cc1ccc(S(=O)(=O)N2[C@@H](c3ccc(Cl)cc3)C(C(=O)O)=CC[C@H]2c2ccc(Cl)cc2)cc1	PP1 inh 21 | PP1 confirm inactive | PP5 inh counter inactive
CCOc1cccc(/C=N/Nc2ccc(S(=O)(=O)N(CC)CC)cn2)c1O	PP1 inh 31, Cardio protect 57 | PP1 confirm 33 | PP5 inh counter inactive
O=C(NNc1nc2ccc(Cl)cc2s1)c1cc(-c2cccs2)nc2ccccc12	PP1 inh 25 | PP1 confirm 30 | PP5 inh counter inactive
O=C(O)c1ccccc1-c1ccccc1C(=O)Nc1ccc2c(c1)C(O)c1ccccc1-2 (centres undefined)	none (no result: PP1 inh, ATG4B inhibitor, PP5 primary)
CCC(C)(C)C1CCC(NC(=O)N2CCN(c3ccccc3O)CC2)CC1 (centres undefined)	none
OC[C@@H]1CC[C@@H](Cc2ccc(-c3ccccc3)cc2)O1	none (no result: PP1 inh, PP5 primary)
CCOc1ccc(N2CSC3=C(C#N)C(c4ccco4)CC(=O)N3C2)cc1 (centres undefined)	PP1 inh 31 | PP1 confirm inactive | PP5 inh counter 13
O=C(OCC(=O)N1CCN(c2ccccc2)CC1)c1nc(Cl)ccc1Cl	none
Cc1cccc(NC(=O)c2nc[nH]c2C(=O)NCCCCCNC(=O)OC(C)(C)C)c1	none
CC(OC(=O)Cc1ccc(Br)cc1)C(=O)NC1CCCCC1C (centres undefined)	none
Cc1cc(-c2nnc(SCC(=O)Nc3ccccc3C(F)(F)F)o2)c(C)n1-c1ccccc1	none
O=C(CSCc1cc(=O)[nH][nH]1)Nc1ccc(F)cc1	none
C[C@H](CO)N1C[C@H](C)[C@@H](CN(C)S(=O)(=O)c2cccs2)Oc2ccc(NS(=O)(=O)c3ccccc3)cc2CC1=O	none (no result: PP1 inh, PP5 primary)
O=C(N/N=C/c1ccncc1)c1cccc(S(=O)(=O)Nc2ccc(Cl)cc2)c1	PP1 inh 21 | PP1 confirm inactive | PP5 inh counter inactive
O=C(CN1C(=O)/C(=C\C=C\c2ccccc2)SC1=S)Nc1ccc(F)cc1	PP1 inh 23 | PP1 confirm inactive | PP5 inh counter inactive
O=C(c1ccc(Br)cc1)N1CCN(c2ncccn2)CC1	none
COc1ccc(/C=C/c2nnc(NC(=O)COc3ccccc3)s2)cc1	none
CN(C)C(=O)Nc1ccccc1CC[N+](=O)[O-]	none
CC(=O)Nc1cccc(C(=O)OCC(=O)N2CCN(C(=O)COC(=O)c3cccc(NC(C)=O)c3)CC2)c1	none (no result: PP1 inh, PP5 primary)
O=C(c1cccs1)N1N=C(c2ccccc2)CC1c1ccccc1O (centres undefined)	PP1 inh 25 | PP1 confirm 19 | PP5 inh counter inactive
O=C(O)C1C2CCC(O2)C1C(=O)NCc1ccncc1 (centres undefined)	PP1 inh 20, PP5 primary 37 | PP1 confirm 15 | PP5 inh counter 26
Cc1ccc(C(=O)N/C(=C/c2cccnc2)C(=O)N2CCCCCC2)cc1	none
CCOc1ccc(C(=O)N2CCN(S(=O)(=O)c3cccs3)CC2)c(OCC)c1	none
O=[N+]([O-])c1cc(CN2CCN(c3ccccc3)CC2)c(O)c2ncccc12	PP1 inh 19 | PP1 confirm 29 | PP5 inh counter inactive
O=C(NNC(=O)c1cc2cc3ccccc3nc2s1)c1ccc(F)cc1	PP1 inh 24 | PP1 confirm inactive | PP5 inh counter inactive
CCOc1ccccc1CN1CCNC(=O)C1CC(=O)N(C)Cc1cnccn1 (centres undefined)	none
CC(/C=N/NC(=O)c1ccncc1)=C\c1ccccc1	none
COc1ccc(C2CC(c3ccc(Br)cc3)=NN2C(=O)CSC2=NCCS2)cc1 (centres undefined)	PP1 inh 20 | PP1 confirm inactive | PP5 inh counter inactive
c1ccc(N(c2ccccc2)c2nc(-n3ccnc3)nc(-n3ccnc3)n2)cc1	PP1 inh 50 | PP1 confirm 50 | PP5 inh counter inactive
COc1ccc(/C=C/c2nnc(NC(=O)COc3ccc(C)cc3)s2)cc1	PP1 inh 18 | PP1 confirm inactive | PP5 inh counter inactive
OC(CN1CCOCC1)(c1ccccc1)c1ccccn1 (centres undefined)	none
S=c1[nH]nc(-c2ccccn2)n1/N=C/c1ccc(Cl)c(Cl)c1	none
Clc1ccc(C2=Nn3c(nnc3-c3n[nH]c4c3CCC4)SC2)cc1	none
Cc1nnsc1NC(=O)OCc1ccccc1Cl	none
CCNC(=O)c1ccc(CSc2nc3ccccc3s2)cc1	none
COc1ccc2[nH]c3c(=O)n(CCCCC(=O)N4CCCC4)c(=S)[nH]c3c2c1	PP1 inh 36 | PP1 confirm 33 | PP5 inh counter inactive
Cc1cc(NC(=O)CSc2ccc(-c3ccc(Br)cc3)nn2)no1	PP1 inh 18 | PP1 confirm inactive | PP5 inh counter inactive
CCNS(=O)(=O)c1ccc2nc(NC(=O)/C=C/c3cc(OC)c(OC)c(OC)c3)sc2c1	PP1 inh 21 | PP1 confirm 20 | PP5 inh counter inactive
O=c1[nH]c(=S)[nH]cc1Oc1ccccc1	none (no result: PP1 inh, PP5 primary)
Cc1ccc(NC(=O)Nc2nnc(-c3ccncc3)s2)cc1C	PP1 inh 25 | PP1 confirm 29 | PP5 inh counter inactive
COc1ccc(C2CC(c3cccc(Cl)c3)=NN2c2ccc(S(N)(=O)=O)cc2)cc1 (centres undefined)	none (no result: PP1 inh, PP5 primary)
CCOC(=O)c1c(C)[nH]c(C(=O)OCC(=O)NCc2ccc(C)cc2)c1C	PP1 inh 19 | PP1 confirm inactive | PP5 inh counter inactive
O=[N+]([O-])c1cc(CN2CCOCC2)c2cccnc2c1O	none (no result: PP1 inh, PP5 primary, Cardio protect)
CCCCC(=O)NC(=S)Nc1cccc(Cl)c1N1CCCCC1	none

Source: PubChem BioAssay (several laboratories)
